FMDV FLuc = shows antiviral activity against foot and mouth disease virus. FMDV antiviral cell assay, firefly luciferase signal. actives 0.23% (n = 120,000). Potency, µM (series often up to 57.5 µM), actives largely listed as inhibitors; also: nearly all actives have a fitted effect of over 60% in size
FMDV Renilla = FMDV antiviral activity by Renilla signal | FMDV replicon cells, Renilla luciferase signal | Potency, µM (doses to about 57.5 µM), most hits filed as inhibitors | actives 0.32% (n = 120,000) | AID 1745857; also: nearly all actives have a fitted effect of over 55% in size
A number is an active result; - = inactive; ? = inconclusive; [ ] = remark or other dose. In the library only some 0.51% were active in any assay of this set; here they are far more common. Calls follow the shape of the full dose curve.

SMILES | FMDV FLuc | FMDV Renilla
Cc1ccc(CN(C)Cc2cc(=O)oc3ccc(C)cc23)cc1 | - | -
Cc1cc2c(cc1C)N(Cc1ccc(Cl)cc1)C1=NCCCN12 | 20µM | ?
CSc1ccc(NC(=O)c2ccc3c(c2)NC(=O)CCS3)cc1 | ? | 10µM
Cc1ccc(NC(=O)C2CCCN2S(=O)(=O)c2ccc3c(c2)CCCC(=O)N3)cc1C (stereo unspecified) | 35.5µM | 28.2µM
COc1ccc(NC(=O)Cn2c(=O)oc3cc(S(=O)(=O)N4CCC(C)CC4)ccc32)c(OC)c1 | ? | 10µM
O=C(Nc1cccc(-c2nc3ccccc3s2)c1)[C@@H]1CCCN1C(=O)c1cccs1 | - | -
Cc1oc(-c2cccs2)nc1CC(=O)NCC1CCCO1 (stereo unspecified) | - | -
COc1ccc(NC(=O)c2c(NCc3cccs3)sc3c2CCCC3)cc1 | - | 8.91µM
COc1cc(-c2noc(-c3ccc(Br)cc3)n2)cc(OC)c1OC | - | -
O=C(/C=C/c1cccc(O)c1)c1ccc(F)cc1 | - | -
CCN1/C(=C/C=C/c2sc3ccccc3[n+]2CC)Sc2ccccc21 | 3.2µM | ?
S=c1nccc(-c2ccccc2)[nH]1 | - | -
CC(=O)c1ccc(NC(=O)c2cccc(NC(=O)N3CCSc4ncccc43)c2)cc1 | 3.2µM | -
Cc1ccc(-c2ccc(/C=C/C(=O)c3ccccc3)o2)cc1Cl | - | -
CCOc1ccccc1NC(=O)CN(C)S(=O)(=O)c1ccc2nc(C)sc2c1 | ? | 32µM
N#Cc1nc(-c2ccco2)oc1N1CCN(C(=O)CNC(c2ccccc2)c2ccccc2)CC1 | ? | 10µM
CC(C)(C)c1ccc(NC(=O)c2ccc(CN3CCCC3=O)cc2)cc1 | ? | 22.4µM
COc1cc(C(=O)Nc2ccccc2-c2nc(-c3ccccc3)no2)cc(OC)c1OC | - | -
CCc1ccc(-c2cc(C(=O)NCc3ccco3)c3ccccc3n2)cc1 | - | -
N#Cc1nc(-c2ccco2)oc1N1CCN(C(=O)c2ccccc2Cl)CC1 | - | -
CC(c1nc2ccccc2s1)N(C)S(=O)(=O)c1ccccc1 (stereo unspecified) | - | -[1.06 µM]
O=C(c1cc2c(Cl)nc3ccccc3c2s1)N1CCCCC1 | - | -
CCOC(=O)C1CCCN(C(=O)c2cc3c(Cl)nc4ccccc4c3s2)C1 (stereo unspecified) | 6.3µM | -
N#CC(/C(=N/S(=O)(=O)c1ccccc1)c1ccccc1)c1nc2ccccc2s1 (stereo unspecified) | 28.2µM | -
COc1ccc(NC(=O)COc2c(C)cccc2C)c2cccnc12 | - | -
SMILES | FMDV FLuc | FMDV Renilla
COc1ccc(NC(=O)COc2ccccc2C)c2cccnc12 | ? | 14µM
Cc1nc(SC2=CS(=O)(=O)c3ccccc32)oc1C | - | -
Cn1c(=O)c2c(nc(NCCCCO)n2Cc2ccccc2Cl)n(C)c1=O | - | -
Cc1ccc(-c2cc(C(=O)NCCN(C)C)c3cc(Br)ccc3n2)o1 | - | -
Cc1[nH]c2ccccc2c1C(C(=O)O)N1CCN(Cc2cccc3ccccc23)CC1 (stereo unspecified) | - | -
Cc1nsc(N)c1C(=O)OCc1csc(-c2ccccc2)n1 | - | 1.8µM
Nc1nccnc1C(=O)NCc1ccnc(OCc2ccccc2)c1 | 22.4µM | 10µM
Cc1cccc(NC(=O)CCl)c1 | ? | 32µM
O=C(C1CCC(CNS(=O)(=O)c2ccc(Br)s2)CC1)N1CCN(c2ccc(F)cc2)CC1 (stereo unspecified) | ? | 6.3µM
COc1cccc(CNc2nc(NCc3cccc(OC)c3)n(S(=O)(=O)c3ccc(C)cc3)n2)c1 | - | -
O=C(OCC(=O)N1CCCC1)c1cc(-c2ccco2)nc2ccccc12 | - | -
O=C(Nc1ccc(OC2CCCC2)cc1)c1ccncc1 | - | 5µM
O=C(NC1CCCC1)c1ccc2c(c1)N(Cc1ccc(F)cc1)C(=O)c1ccccc1S2 | - | -
COc1ccc(Nc2nc(-c3ccc(CNC(C)=O)cc3)cs2)cc1 | - | -
COc1ccc(C2CC(=O)N(c3ccccc3)C3=C2C(=O)OC3)cc1 (stereo unspecified) | - | -
COc1ccc(C)cc1NC(=O)Cn1c(=O)oc2cc(S(=O)(=O)N3CCCCC3)ccc21 | - | -
Cn1c(=O)c2c(nc(NCc3ccccc3)n2Cc2ccccc2)n(C)c1=O | - | -
COc1ccc(NC(=O)c2ccc(NC(=O)N3CCSc4ncccc43)cc2)cc1 | - | -
CC(Sc1ncccn1)C(=O)c1ccc(F)cc1 (stereo unspecified) | ? | -
CCc1ccc(OCCn2c(C3CC(=O)N(Cc4ccc(F)cc4)C3)nc3ccccc32)cc1 (stereo unspecified) | - | ?
CC(=O)Oc1ccc2c(C)c(CC(=O)NC3CCCCCC3)c(=O)oc2c1OC(C)=O | - | -
Cc1ccc(O)c(N/C=C/C(=O)C(C)(C)C)c1 | - | -
O=C(CCc1ncc(-c2ccccc2F)o1)Nc1cccc(Br)c1 | - | -
Cc1cccc(C(=O)N2CCN(Cc3ccc(-c4cccc(F)c4)s3)CC2)n1 | 10µM | ?
Cc1nc2cc(-c3cccc(F)c3)nn2c(C)c1CCC(=O)N1CCN(c2ccc(F)cc2)CC1 | ? | -
SMILES | FMDV FLuc | FMDV Renilla
Cc1cc(C)n(-c2ncnc3scc(-c4ccc(Cl)cc4)c23)n1 | - | -
Cc1ccccc1CN1CCC(C(=O)O)CC1 | - | -
Cc1cccc(NC(=O)CC2(C(=O)O)CCCCC2)c1 | - | -
Nc1ccc(OCC2CC2)c(F)c1 | - | -
Clc1ccc(-c2csc3ncnc(Sc4nnc(C5CC5)o4)c23)cc1 | 25µM | 20µM
CCCCCCCCCCCCCCCC[N+](C)(C)C | - | -
CC(=O)c1cccc(NC(=O)Nc2cccc(Br)c2)c1 | - | -
CC(C)c1cnc2c(c1SCC(=O)O)c(=O)n(C)c(=O)n2C | - | -
COC(=O)c1cc(-c2ccco2)nc2c(Cl)cccc12 | - | -
O=C(CSc1ccc(N2CCC(C(=O)N3CCCCC3)CC2)nn1)Nc1ccc2c(c1)CCC2 | 4µM | 3.2µM
O=C(Nc1ccc(Br)cc1)c1ccc(F)c(S(=O)(=O)N2CCc3ccccc32)c1 | 11µM | ?
N#C/C(=C/c1cccc(C#N)c1)C(=O)c1c[nH]c2cc(F)ccc12 | - | -
O=Cc1ccc(OCC2CC2)c2ccccc12 | ? | 5.6µM
CCNCc1ccc(-c2ccc(C(F)(F)F)cc2)o1 | - | -
CCOc1ccccc1CNC(=O)C1CCN(C(=O)N2CC(CC)Oc3ccccc32)CC1 (stereo unspecified) | - | -
Cc1ccc(CCNc2ncnc3onc(C)c23)cc1 | 1.8µM | 1.6µM
Cc1cc(C)cc(Oc2ccc(C#N)c(C#N)c2)c1 | - | -
Cc1cccc(NC(=O)/C(C#N)=C/c2cc(C(C)(C)C)c(O)c(C(C)(C)C)c2)c1C | ? | 6.3µM
COc1ccc(CCNC(=O)C(=O)NCc2n[nH]c(=O)c3ccccc23)cc1OC | - | -
Fc1ccc(/C=C2\CCCC3=C2N=C2SC=C(c4ccc(F)cc4)N2C3c2ccc(F)cc2)cc1 (stereo unspecified) | - | -
CCN(CC)c1ccc(Nc2nc(N3CCOCC3)c3ccccc3n2)cc1 | ? | 20µM
O=C(Nc1nc(-c2ccc(Cl)cc2)cs1)C1CCN(C(=O)c2ccoc2)CC1 | ? | 10µM
CCc1ccc2c(CN(C)CCOc3ccc(F)cc3)cc(=O)oc2c1 | - | -
Cc1cccc(-n2nnnc2S(C)(=O)=O)c1 | 28µM | ?
CCCNC(=O)CNC(=O)c1cc2ccc(OC)cc2nc1C | - | -
Cc1[nH]c2ccccc2c1C(c1ccc(Br)o1)c1c(C)[nH]c2ccccc12 | - | -
Cc1cc(C)c2cc(C(=O)NCc3ccc4c(c3)OCO4)[nH]c2c1 | - | -

Assay outcomes from PubChem.
